Calls of active or inactive are those of the source.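 The calls were made as follows: active = at least 20% inhibition of 6-phosphogluconate dehydrogenase activity; inactive = the rest.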
What follows are compounds tested against 6-phosphogluconate dehydrogenase, decarboxylating (Homo sapiens) (UniProt P52209) (assay: inhibition of human phosphogluconate dehydrogenase – biochemical, recombinant enzyme, NADPH absorbance, primary screen (AID 1159550)). Conditions: recombinant 6PGD, NADPH absorbance 341 nm; at 10 µM; active compounds read high.
Chain of 6-phosphogluconate dehydrogenase, decarboxylating (Homo sapiens) (P52209 whole entry, looked up): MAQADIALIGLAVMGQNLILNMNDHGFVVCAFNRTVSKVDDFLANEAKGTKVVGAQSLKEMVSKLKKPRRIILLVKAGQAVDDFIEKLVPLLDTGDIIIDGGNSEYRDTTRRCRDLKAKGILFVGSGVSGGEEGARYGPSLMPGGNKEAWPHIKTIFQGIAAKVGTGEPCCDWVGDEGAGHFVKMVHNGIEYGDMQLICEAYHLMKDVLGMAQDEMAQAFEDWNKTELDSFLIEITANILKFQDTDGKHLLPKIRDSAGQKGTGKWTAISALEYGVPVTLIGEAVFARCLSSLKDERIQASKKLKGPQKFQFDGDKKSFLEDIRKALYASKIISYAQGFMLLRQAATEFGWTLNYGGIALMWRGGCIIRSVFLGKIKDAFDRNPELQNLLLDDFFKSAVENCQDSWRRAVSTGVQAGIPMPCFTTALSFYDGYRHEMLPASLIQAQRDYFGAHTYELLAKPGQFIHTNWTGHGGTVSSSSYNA
For NCC(CC(=O)O)c1ccc(Cl)s1 (configuration not stated), the inhibition was -3.23% (inactive).
For COP(N)(=O)SC (configuration not stated), the inhibition was 4.36% (inactive).
For C=C1C([C@]2(C)C(CC(=O)OC)[C@@](C)(COC(C)=O)OC(=O)C[C@@H]2OC(C)=O)[C@@H](OC=O)[C@H](OC(=O)C(OC(C)=O)C(C)CC)[C@@]2(C)[C@H](c3ccoc3)CC(=O)C12O (some centres not stated), the inhibition was -6.98% (inactive).
For ClC1=C(Cl)[C@@]2(Cl)[C@@H]3[C@H]4C[C@@H]([C@H]5O[C@@H]45)[C@H]3[C@@]1(Cl)C2(Cl)Cl, the inhibition was -14% (inactive).
In the case of CC1CC(O)C2(O)C13CC(=O)OCC2(C)C(C)(O)C(=O)C3 (configuration not stated), the inhibition is reported as 17.6% (inactive).
For CC(C)=CCC[C@]1(C)C=Cc2c(O)c3c(c(CC=C(C)C)c2O1)O[C@]12C(=C[C@@H]4C[C@H]1C(C)(C)O[C@@]2(C/C=C(/C)C(N)=O)C4=O)C3=O, the inhibition was -5.75% (inactive).
For C[C@]12CCC(=O)C=C1CCc1ccc(O)cc12, the inhibition was -3.52% (inactive).
C=C(C)C(=O)/C(=C/C(=O)O)OC was tested, and the inhibition was 12.8% (inactive).
OC1C[C@H]2CCC[C@@H](C1)N2Cc1ccccc1 (some centres not stated) was tested, and the inhibition was 1.32% (inactive).
With CO[C@H]1[C@H](O)[C@H](O[C@H]2CC[C@]3(C)C4CC[C@]5(C)[C@@H](C6=CC(=O)OC6)CC[C@]5(O)C4CC[C@@H]3C2)O[C@@H](C)[C@@H]1O (some centres not stated) the inhibition was 11.3% (inactive).
CC(=O)OC1CC2(C)C(c3ccoc3)CC3OC32C2(C)C(=O)C(O)=C3C(C)(C)C(=O)C=CC3(C)C12 (configuration not stated) was tested, and the inhibition was 9.52% (inactive).
In the case of COP(=O)(NC(C)=O)SC (configuration not stated), the inhibition is reported as -9.95% (inactive).

From PubChem BioAssay
